{"source": "paper PMC7862700", "about": "“An all-to-all approach to the identification of sequence-specific readers for epigenetic DNA modifications on cytosine”", "assay_in_all_cases": "DAPPL (digital affinity profiling via proximity ligation, sequencing); 10 mM Tris-HCl pH 7.5, 50 mM NaCl, 1 mM DTT, 4% glycerol, room temperature, 30 min; GST-TFs on glutathione beads, 16-mer random dsDNA library, 0.1% formaldehyde crosslink after washing; high values mean tight binding", "key": {"FEV": {"molecular_target": "T1, FEV (Homo sapiens, UniProt Q99581 1-238)", "T1 sequence": "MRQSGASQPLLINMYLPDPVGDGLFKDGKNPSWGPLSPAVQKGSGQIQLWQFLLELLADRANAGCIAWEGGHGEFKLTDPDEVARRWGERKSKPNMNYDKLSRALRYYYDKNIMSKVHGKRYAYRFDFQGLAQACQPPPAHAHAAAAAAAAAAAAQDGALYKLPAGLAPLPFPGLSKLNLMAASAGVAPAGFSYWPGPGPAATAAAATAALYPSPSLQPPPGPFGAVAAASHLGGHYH", "conditions": "protein: recombinant; tags: N-terminal GST; dsDNA, one strand shown", "in_short": "(§1)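 Sequencing on an Illumina NextSeq500 followed washing, crosslinking with 0.1% formaldehyde, proximity ligation (BsaI/T4 ligase, 1 h, 37 °C) and PCR amplification of pools that had been incubated for 30 min at room temperature with 200 nmole of a random double-stranded 16-mer DNA library in Tris/NaCl/DTT/glycerol buffer. Each pool held DNA-barcoded human transcription factors, expressed in yeast as GST fusions and captured on glutathione beads, plus a tag-only sample. Binding signal is a hexamer's read frequency for a factor divided by its frequency in the tag-only sample.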"}, "ETV5": {"molecular_target": "ETV5 (Homo sapiens, UniProt P41161 1-510)", "sequence (P41161 whole entry)": "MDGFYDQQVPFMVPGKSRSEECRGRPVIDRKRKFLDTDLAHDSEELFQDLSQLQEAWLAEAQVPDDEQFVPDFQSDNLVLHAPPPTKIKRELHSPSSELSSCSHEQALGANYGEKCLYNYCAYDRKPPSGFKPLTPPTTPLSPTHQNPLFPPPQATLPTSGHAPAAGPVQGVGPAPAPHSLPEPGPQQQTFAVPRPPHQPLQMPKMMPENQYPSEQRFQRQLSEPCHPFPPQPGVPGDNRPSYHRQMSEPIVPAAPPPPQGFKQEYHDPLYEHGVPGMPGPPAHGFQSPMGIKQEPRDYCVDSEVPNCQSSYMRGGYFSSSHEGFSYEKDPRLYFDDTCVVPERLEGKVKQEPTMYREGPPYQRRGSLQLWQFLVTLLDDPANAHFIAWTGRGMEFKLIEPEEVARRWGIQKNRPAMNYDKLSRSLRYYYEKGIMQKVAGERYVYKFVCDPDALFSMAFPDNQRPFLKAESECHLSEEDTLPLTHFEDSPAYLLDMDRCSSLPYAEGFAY", "conditions": "protein: recombinant; tags: N-terminal GST; dsDNA, one strand shown", "in_short": "as §1"}, "HSF1": {"molecular_target": "HSF1 (Homo sapiens, UniProt Q00613 1-529)", "sequence (Q00613 whole entry)": "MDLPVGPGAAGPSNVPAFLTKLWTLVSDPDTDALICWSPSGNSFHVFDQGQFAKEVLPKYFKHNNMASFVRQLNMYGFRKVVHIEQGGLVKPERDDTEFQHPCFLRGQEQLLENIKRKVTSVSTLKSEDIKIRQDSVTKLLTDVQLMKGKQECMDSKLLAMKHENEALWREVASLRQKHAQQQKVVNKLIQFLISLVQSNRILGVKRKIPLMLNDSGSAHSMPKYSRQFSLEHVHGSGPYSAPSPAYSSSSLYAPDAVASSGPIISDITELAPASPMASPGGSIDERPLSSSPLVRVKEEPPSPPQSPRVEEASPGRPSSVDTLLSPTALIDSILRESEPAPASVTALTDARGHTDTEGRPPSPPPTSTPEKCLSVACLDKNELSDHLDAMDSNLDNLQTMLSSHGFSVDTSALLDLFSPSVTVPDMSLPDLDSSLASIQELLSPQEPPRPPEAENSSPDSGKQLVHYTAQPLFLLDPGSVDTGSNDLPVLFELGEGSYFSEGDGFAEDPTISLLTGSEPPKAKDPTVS", "conditions": "protein: recombinant; tags: N-terminal GST; chain copies: 3; dsDNA, one strand shown", "in_short": "as §1"}, "SPIC": {"molecular_target": "T2, SPIC (Homo sapiens, UniProt Q8N5J4 1-248)", "T2 sequence": "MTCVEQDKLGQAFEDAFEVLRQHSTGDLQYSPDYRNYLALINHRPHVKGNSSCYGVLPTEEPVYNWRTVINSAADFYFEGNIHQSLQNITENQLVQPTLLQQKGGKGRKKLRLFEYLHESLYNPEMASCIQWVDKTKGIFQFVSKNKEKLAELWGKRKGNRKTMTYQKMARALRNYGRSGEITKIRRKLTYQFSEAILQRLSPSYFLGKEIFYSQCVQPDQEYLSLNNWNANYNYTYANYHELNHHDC", "conditions": "protein: recombinant; tags: N-terminal GST; dsDNA, one strand shown", "in_short": "as §1"}, "ELF4": {"molecular_target": "ELF4 (Homo sapiens, UniProt Q99607 1-663)", "sequence (Q99607 whole entry)": "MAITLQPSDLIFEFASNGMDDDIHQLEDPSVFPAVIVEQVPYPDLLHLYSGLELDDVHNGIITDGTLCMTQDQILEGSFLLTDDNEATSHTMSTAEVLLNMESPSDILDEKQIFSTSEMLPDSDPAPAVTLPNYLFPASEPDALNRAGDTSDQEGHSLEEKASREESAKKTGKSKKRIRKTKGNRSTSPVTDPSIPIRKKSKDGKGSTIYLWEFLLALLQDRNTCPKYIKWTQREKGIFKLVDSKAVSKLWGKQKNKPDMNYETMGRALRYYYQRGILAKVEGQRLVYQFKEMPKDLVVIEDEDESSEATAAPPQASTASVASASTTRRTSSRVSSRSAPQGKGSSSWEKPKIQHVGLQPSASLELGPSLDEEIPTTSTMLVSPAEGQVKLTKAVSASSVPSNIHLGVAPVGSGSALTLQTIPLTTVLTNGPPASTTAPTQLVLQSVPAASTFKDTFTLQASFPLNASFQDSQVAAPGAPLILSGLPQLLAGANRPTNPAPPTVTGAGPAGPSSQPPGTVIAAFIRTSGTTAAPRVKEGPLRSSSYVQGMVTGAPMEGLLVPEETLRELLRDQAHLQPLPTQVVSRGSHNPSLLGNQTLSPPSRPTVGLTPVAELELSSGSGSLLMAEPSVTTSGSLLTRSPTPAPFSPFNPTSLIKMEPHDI", "conditions": "protein: recombinant; tags: N-terminal GST; dsDNA, one strand shown", "in_short": "as §1"}, "ELK4": {"molecular_target": "T3, ELK4 (Homo sapiens, UniProt P28324-2 1-405)", "T3 sequence": "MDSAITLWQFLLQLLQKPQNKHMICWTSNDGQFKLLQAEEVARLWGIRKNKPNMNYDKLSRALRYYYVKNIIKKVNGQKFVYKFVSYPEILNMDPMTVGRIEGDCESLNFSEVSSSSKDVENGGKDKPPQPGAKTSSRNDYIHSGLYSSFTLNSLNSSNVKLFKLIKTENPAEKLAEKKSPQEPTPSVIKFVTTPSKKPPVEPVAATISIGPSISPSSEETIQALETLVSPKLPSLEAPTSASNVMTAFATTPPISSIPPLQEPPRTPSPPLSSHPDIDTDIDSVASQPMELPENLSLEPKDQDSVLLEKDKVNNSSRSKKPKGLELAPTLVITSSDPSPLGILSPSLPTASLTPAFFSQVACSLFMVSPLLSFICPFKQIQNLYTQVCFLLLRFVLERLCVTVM", "conditions": "protein: recombinant; tags: N-terminal GST; dsDNA, one strand shown", "in_short": "as §1"}, "ETV2": {"molecular_target": "T4, ETV2 (Homo sapiens, UniProt O00321 1-342)", "T4 sequence": "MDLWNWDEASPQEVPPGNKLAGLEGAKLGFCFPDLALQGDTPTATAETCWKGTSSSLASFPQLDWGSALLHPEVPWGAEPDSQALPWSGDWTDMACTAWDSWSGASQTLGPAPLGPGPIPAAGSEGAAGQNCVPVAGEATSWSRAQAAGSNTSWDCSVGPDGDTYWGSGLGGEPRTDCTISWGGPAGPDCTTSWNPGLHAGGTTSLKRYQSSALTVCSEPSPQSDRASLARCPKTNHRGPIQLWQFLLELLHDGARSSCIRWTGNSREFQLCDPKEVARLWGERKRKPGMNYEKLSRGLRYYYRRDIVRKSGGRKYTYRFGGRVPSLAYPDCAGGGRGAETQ", "conditions": "protein: recombinant; tags: N-terminal GST; dsDNA, one strand shown", "in_short": "as §1"}, "ELF3": {"molecular_target": "T5, ELF3 (Homo sapiens, UniProt P78545 1-371)", "T5 sequence": "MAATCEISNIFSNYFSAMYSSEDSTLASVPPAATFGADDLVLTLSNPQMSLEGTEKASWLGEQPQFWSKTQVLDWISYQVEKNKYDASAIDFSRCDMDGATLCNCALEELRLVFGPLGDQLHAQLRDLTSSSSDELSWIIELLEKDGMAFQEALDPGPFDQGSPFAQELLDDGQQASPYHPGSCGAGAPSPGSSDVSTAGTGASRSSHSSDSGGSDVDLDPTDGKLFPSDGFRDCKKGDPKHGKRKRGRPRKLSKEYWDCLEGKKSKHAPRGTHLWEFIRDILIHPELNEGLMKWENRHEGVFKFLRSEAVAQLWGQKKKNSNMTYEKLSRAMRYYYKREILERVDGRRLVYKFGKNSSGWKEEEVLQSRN", "conditions": "protein: recombinant; tags: N-terminal GST; dsDNA, one strand shown", "in_short": "as §1"}, "CRX": {"molecular_target": "CRX (Homo sapiens, UniProt O43186 1-299)", "sequence (O43186 whole entry)": "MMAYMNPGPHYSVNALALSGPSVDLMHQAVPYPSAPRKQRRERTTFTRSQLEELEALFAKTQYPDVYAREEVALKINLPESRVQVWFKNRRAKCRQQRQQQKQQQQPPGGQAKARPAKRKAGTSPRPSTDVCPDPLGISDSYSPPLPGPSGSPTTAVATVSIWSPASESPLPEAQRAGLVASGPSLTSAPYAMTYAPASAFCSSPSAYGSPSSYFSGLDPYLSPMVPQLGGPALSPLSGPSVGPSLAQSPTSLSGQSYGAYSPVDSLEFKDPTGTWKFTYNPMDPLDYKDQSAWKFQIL", "conditions": "protein: recombinant; tags: N-terminal GST; dsDNA, one strand shown", "in_short": "as §1"}}}
{"sequence": "TTTCTG", "values": [{"measurement": "binding signal", "setting": "FEV", "value": "1.32 fold enrichment (6-mer frequency, TF over GST control)"}, {"measurement": "binding signal", "setting": "ETV5", "value": "1.31 fold enrichment (6-mer frequency, TF over GST control)"}, {"measurement": "binding signal", "setting": "HSF1", "value": "2.33 fold enrichment (6-mer frequency, TF over GST control)"}, {"measurement": "binding signal", "setting": "SPIC", "value": "1.3 fold enrichment (6-mer frequency, TF over GST control)"}, {"measurement": "binding signal", "setting": "ELF4", "value": "1.39 fold enrichment (6-mer frequency, TF over GST control)"}, {"measurement": "binding signal", "setting": "ELK4", "value": "1.52 fold enrichment (6-mer frequency, TF over GST control)"}, {"measurement": "binding signal", "setting": "ETV2", "value": "1.36 fold enrichment (6-mer frequency, TF over GST control)"}, {"measurement": "binding signal", "setting": "ELF3", "value": "1.44 fold enrichment (6-mer frequency, TF over GST control)"}, {"measurement": "binding signal", "setting": "CRX", "value": "1.45 fold enrichment (6-mer frequency, TF over GST control)"}]}
